Measured values published in PubChem BioAssay.
The source made the active and inactive calls.

Assays:
[1] = system: PRMT1 (protein arginine N-methyltransferase 1); experiment: small molecules binding arginine methyltransferase PRMT1 – biochemical, small-molecule microarray, 635 nm fluorescence, primary screen (AID 1088); conditions: higher = more signal;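 also: binding of Prmt1 protein to compounds spotted on small-molecule microarray slides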
[2] = growth effects on S. cerevisiae YJM789 – YJM789 clinical isolate, OD600, 24 h, basal, primary screen (AID 1089); conditions: higher = more signal, called active from +8 up or from −8 down;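 also: growth of clinical yeast isolate S. cerevisiae YJM 789 seeded 1000 cells per well; test concentration not given here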
[3] = S. pombe growth modifiers, basal conditions – strain 972, OD600, 24 h, no modulator, primary screen (AID 1090);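 also: basal condition with compound alone and no growth modifier present; test concentration not given here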; conditions: S. pombe 972 growth, higher = more signal, called active from +8 up or from −8 down
[4] = budding yeast growth modifiers under rapamycin – strain BY4716, OD600, 96 h, primary screen (AID 1091); also: test concentration not given here; conditions: S. cerevisiae BY4716 + rapamycin, higher = more signal, called active from +8 up or from −8 down
[5] = biological target: Torsin-1A-interacting protein 2 (Homo sapiens) (UniProt Q8NFQ8); experiment: small molecules binding lysate-expressed LULL1 – cell lysate, human LULL1 lysate, 635/667 nm fluorescence, primary screen (AID 1092); conditions: small-molecule microarray, hLULL1 lysate binding, 635 nm fluorescence; higher = more signal;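 also: probe is lysate of COS7 cells overexpressing human LULL1; score merges per-feature 667 nm fluorescence with signal-to-noise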
Chain of Torsin-1A-interacting protein 2 (Homo sapiens) (Q8NFQ8 whole entry, looked up): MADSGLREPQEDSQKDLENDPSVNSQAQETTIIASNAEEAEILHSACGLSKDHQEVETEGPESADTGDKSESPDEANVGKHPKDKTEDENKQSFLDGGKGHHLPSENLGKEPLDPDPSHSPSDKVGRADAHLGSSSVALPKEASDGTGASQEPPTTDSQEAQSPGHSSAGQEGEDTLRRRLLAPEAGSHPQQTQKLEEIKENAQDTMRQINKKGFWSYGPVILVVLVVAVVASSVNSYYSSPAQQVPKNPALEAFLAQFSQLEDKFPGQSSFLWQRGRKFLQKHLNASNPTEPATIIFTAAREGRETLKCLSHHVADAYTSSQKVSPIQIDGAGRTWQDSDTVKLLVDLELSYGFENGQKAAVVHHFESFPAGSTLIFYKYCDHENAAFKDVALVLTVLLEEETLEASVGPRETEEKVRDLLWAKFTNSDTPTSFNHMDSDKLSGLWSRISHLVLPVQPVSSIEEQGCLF

[6] = optical density change of DRC41 E. coli – strain DRC41, OD650, 24 h, E. coli filamentation project, primary screen (AID 1093);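 also: MC1000 strain lacking acrAB efflux and sulA so SOS filamentation is blocked; test concentration not given here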; conditions: E. coli DRC41 growth, higher = more signal, called active from +8 up or from −8 down
[7] = probe aLefty2 binding to arrayed compounds – biochemical, biotinylated probe, 635/667 nm fluorescence, primary screen (AID 1094); conditions: small-molecule microarray, higher = more signal;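 also: score merges spot fluorescence near 667 nm with spot signal-to-noise ratio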
[8] = system: Noggin (protein binding on small-molecule microarray); experiment: small molecules binding Noggin protein – biochemical, 635/667 nm fluorescence, primary screen (AID 1095); conditions: 635 nm fluorescence, higher = more signal;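 also: score merges 667 nm feature fluorescence with signal to noise over triplicate slides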
[9] = biological target: Neurogenic locus notch homolog protein 3 (Homo sapiens) (UniProt Q9UM47); experiment: small molecules binding NOTCH3 protein – biochemical, 635/667 nm fluorescence, primary screen (AID 1096); conditions: small-molecule microarray, 635 nm fluorescence, higher = more signal
Chain of Neurogenic locus notch homolog protein 3 (Homo sapiens) (Q9UM47 whole entry, looked up): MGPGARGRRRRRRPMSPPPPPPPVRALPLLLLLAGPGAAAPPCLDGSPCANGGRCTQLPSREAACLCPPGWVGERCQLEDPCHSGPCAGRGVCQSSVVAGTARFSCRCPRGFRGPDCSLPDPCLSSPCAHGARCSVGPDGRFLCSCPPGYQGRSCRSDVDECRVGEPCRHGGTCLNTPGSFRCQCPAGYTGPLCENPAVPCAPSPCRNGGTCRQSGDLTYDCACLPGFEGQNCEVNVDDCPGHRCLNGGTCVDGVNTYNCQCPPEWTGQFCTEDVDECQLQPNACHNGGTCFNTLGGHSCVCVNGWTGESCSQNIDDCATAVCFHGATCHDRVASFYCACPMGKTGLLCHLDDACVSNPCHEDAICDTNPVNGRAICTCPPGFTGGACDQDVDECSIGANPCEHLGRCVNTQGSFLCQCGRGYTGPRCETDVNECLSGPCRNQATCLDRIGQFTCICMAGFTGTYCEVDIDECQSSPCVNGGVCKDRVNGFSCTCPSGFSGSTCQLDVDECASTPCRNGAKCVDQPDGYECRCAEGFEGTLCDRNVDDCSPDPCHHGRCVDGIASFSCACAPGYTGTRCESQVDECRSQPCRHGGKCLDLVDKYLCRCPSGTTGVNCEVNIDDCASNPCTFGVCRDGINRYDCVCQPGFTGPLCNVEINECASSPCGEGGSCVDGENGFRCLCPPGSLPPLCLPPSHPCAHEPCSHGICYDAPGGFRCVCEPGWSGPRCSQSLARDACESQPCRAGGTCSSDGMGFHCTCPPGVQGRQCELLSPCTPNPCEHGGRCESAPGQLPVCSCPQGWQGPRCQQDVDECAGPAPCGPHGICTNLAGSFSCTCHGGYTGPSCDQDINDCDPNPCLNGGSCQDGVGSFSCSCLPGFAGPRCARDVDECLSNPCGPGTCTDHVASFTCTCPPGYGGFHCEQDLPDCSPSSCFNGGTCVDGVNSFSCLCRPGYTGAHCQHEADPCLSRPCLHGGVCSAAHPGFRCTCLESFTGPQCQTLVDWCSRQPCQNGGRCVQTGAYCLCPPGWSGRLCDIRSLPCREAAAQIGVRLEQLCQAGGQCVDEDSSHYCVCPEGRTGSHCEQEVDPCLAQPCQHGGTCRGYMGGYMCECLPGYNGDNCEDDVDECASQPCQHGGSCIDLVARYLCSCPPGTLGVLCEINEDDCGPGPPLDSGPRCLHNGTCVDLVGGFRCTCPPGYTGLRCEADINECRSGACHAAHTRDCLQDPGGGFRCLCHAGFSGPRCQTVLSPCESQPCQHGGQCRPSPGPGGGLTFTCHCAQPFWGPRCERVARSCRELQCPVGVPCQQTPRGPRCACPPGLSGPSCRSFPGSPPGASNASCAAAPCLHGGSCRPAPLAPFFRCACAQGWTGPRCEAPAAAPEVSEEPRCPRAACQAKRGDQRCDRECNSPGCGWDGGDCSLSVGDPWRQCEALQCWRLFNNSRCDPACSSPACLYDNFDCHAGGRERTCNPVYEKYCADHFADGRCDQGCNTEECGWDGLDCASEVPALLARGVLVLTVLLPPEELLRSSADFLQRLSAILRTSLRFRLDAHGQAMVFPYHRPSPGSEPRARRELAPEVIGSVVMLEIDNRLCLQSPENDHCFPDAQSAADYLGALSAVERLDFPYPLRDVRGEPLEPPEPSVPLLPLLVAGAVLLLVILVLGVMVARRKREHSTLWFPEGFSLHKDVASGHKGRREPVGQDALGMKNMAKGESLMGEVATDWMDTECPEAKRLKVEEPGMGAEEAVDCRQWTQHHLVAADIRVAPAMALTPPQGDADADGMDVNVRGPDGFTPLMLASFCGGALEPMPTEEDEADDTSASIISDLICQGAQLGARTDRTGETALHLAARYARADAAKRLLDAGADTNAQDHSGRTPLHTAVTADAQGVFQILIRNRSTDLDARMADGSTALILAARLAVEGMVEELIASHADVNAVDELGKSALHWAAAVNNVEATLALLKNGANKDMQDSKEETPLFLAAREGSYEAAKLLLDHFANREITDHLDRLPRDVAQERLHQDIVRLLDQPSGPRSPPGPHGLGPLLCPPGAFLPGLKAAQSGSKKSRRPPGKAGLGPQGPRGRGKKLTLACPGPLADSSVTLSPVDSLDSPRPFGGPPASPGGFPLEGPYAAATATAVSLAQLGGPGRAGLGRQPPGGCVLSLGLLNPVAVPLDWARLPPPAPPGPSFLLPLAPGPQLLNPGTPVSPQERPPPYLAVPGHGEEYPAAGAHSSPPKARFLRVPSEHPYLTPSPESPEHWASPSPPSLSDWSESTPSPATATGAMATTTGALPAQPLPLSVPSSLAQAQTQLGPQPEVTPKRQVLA

[10] = probe aEGFR binding to arrayed compounds – biochemical, biotinylated probe, 635/667 nm fluorescence, primary screen (AID 1097); conditions: small-molecule microarray, higher = more signal;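 also: probe is a biotinylated anti-EGFR antibody binding compounds printed on slides; score combines fluorescence near 667 nm and signal to noise of each spot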

Compound	composite z-score [1]	z-score [2]	z-score [3]	z-score [4]	composite z-score [5]	z-score [6]	composite z-score [7]	composite z-score [8]	composite z-score [9]	composite z-score [10]
COc1ccc(COC(=O)NN=C2C[C@@H](O)[C@@H](O)[C@@H]3[C@@H]4C(=O)N(C[C@@H]5CCCO5)C(=O)[C@@H]4CC[C@@H]23)cc1	0.674	0.137 (inactive)	0.467 (inactive)	-0.389 (inactive)	0.486	0.859 (inactive)	-0.145	0.585	0.106	-0.1
CCOC(=O)[C@H](CC(C)C)NC(=O)CCC1CC(OC(=O)NCc2ccc3c(c2)OCO3)CC2(CCCC(COC(=O)NCCOc3ccccc3)O2)O1 (stereo not given in full)	1.17	-0.337 (inactive)	0.774 (inactive)	-0.211 (inactive)	1.68	0.097 (inactive)	-0.0928	0.878	1.11	-0.013
CON=C(C)CCN1CCCCc2nc(C)c(C)cc21	0.46	-0.114 (inactive)	-0.0037 (inactive)	-0.508 (inactive)	0.799	0.165 (inactive)	0.0945	0.572	0.397	0.0978
Cc1ccc(C(C)C)n1C(=O)OC(C)(C)C	0.0565	-0.923 (inactive)	-0.817 (inactive)	-0.665 (inactive)	0.345	-0.315 (inactive)	-0.138	0.535	0.915	-0.0549
CC(CCC(=O)OC[C@H]1O[C@H](C#Cc2ccccc2)C=C[C@@H]1Oc1ccc(C)cc1)=NO[C@@H](C)c1cc(-c2c(C)cc(C)cc2C)no1	-0.187	0.914 (inactive)	0.811 (inactive)	0.361 (inactive)	0.226	-0.318 (inactive)	-0.328	-0.199	-1.12	-0.296
CC(CCC(=O)OC[C@H]1O[C@H](C#Cc2ccccc2)C=C[C@@H]1Oc1ccc(C)cc1)=NO[C@H](C)c1cn([C@@H]2COC[C@H]2O)nn1	0.535	-1.42 (inactive)	-0.688 (inactive)	-0.0188 (inactive)	0.042	-0.342 (inactive)	-0.128	0.375	-0.151	-0.137
CCOC(=O)[C@H](Cc1ccccc1)NC(=O)CCC1CC(OC(=O)NCCc2ccc(F)cc2)CC2(CCCC(COC(=O)NCc3cccc(C(F)(F)F)c3)O2)O1 (stereo not given in full)	1.45	0.563 (inactive)	0.106 (inactive)	0.029 (inactive)	2.9	0.468 (inactive)	-0.0008	0.832	1.11	0.12
CCOC(=O)[C@H](Cc1ccccc1)NC(=O)CCC1CC(OC(=O)NCc2cccc3ccccc23)CC2(CCCC(COC(=O)NCC3CCCCC3)O2)O1 (stereo not given in full)	1.41	-0.617 (inactive)	-0.174 (inactive)	-0.445 (inactive)	1.4	-0.448 (inactive)	-0.117	0.926	1.14	-0.0381
CCOC(=O)[C@H](CC(C)C)NC(=O)CCC1CC(OC(=O)NCc2ccc3c(c2)OCO3)CC2(CCCC(COC(=O)NCCc3ccc(Cl)cc3)O2)O1 (stereo not given in full)	1.3	-1.06 (inactive)	-0.571 (inactive)	-1.81 (inactive)	1.39	0.544 (inactive)	-0.0615	0.553	0.951	0.065
CCOC(=O)[C@H](Cc1ccccc1)NC(=O)CCC1CC(OC(=O)NCCc2ccc(F)cc2)CC2(CCCC(COC(=O)NCCOc3ccccc3)O2)O1 (stereo not given in full)	1.53	-0.0952 (inactive)	0.549 (inactive)	0.0763 (inactive)	2.18	0.384 (inactive)	-0.0907	0.492	1.07	0.0009
CC(C)=NOC[C@@H](O)[C@H]1O[C@@H]2OC(C)(C)O[C@@H]2[C@H]1O	0.956	0.51 (inactive)	0.0819 (inactive)	0.243 (inactive)	0.178	0.132 (inactive)	0.19	0.625	0.498	0.0727
C=CC[C@@H]1C=C[C@H](ON=C2C[C@@H](O)[C@@H](O)[C@@H]3[C@@H]4C(=O)N(CC)C(=O)[C@@H]4CC[C@@H]23)[C@@H](CO)O1	0.245	0.442 (inactive)	-0.376 (inactive)	0.445 (inactive)	-0.004	-0.876 (inactive)	-0.0736	0.107	-0.724	-0.119
C#CCCCON=C1[C@H]2CCn3c(=O)n([C@@H](CC)c4ccccc4)c(=O)n3[C@H]2[C@H](O)[C@@H]2O[C@H]12	-0.142	-0.455 (inactive)	-1.1 (inactive)	-0.533 (inactive)	0.883	-0.647 (inactive)	-0.114	1.05	0.226	-0.042
CCOC(=O)[C@H](CC(C)C)NC(=O)CCC1CC(OC(=O)NCc2ccc3c(c2)OCO3)CC2(CCCC(COC(=O)NCCC(C)C)O2)O1 (stereo not given in full)	0.145	0.138 (inactive)	0.991 (inactive)	-0.511 (inactive)	-0.222	0.796 (inactive)	-0.193	0.482	0.24	-0.0828
O=C1[C@H]2[C@H]3[C@H](O)[C@H](O)CC(=NOC[C@@H](O)COCc4ccco4)[C@@H]3CC[C@H]2C(=O)N1c1cccc(Oc2ccccc2)c1	-0.76	0.321 (inactive)	-0.512 (inactive)	-0.86 (inactive)	-0.75	0.0129 (inactive)	0.0474	0.0054	-0.487	-0.156
COC(=O)[C@H](C)NC(=O)CCC1CC(OC(=O)NCc2cccc3ccccc23)CC2(CCCC(COC(=O)NCCc3ccccc3OC)O2)O1 (stereo not given in full)	1.37	0.502 (inactive)	1.02 (inactive)	2.03 (inactive)	2.38	0.476 (inactive)	-0.0179	1.14	0.817	0.0066
CC(CCN1CCCc2nc(C)c(C)cc21)=NO[C@H](C)c1cn([C@@H]2COC[C@H]2O)nn1	1.16	1.17 (inactive)	1.12 (inactive)	0.468 (inactive)	0.788	1.24 (inactive)	0.13	0.566	0.676	0.187
CCOC(=O)CCN1C(=O)[C@H]2[C@H]3[C@H](O)[C@H](O)CC(=O)[C@@H]3CC[C@H]2C1=O	0.58	-0.0366 (inactive)	-0.267 (inactive)	-0.0766 (inactive)	0.846	-0.353 (inactive)	-0.198	0.589	0.738	0.0004
COc1ccc(COC(=O)NN=C2C[C@@H](O)[C@@H](O)[C@@H]3[C@@H]4C(=O)N(Cc5ccccc5)C(=O)[C@@H]4CC[C@@H]23)cc1	0.166	0.712 (inactive)	0.304 (inactive)	-0.0766 (inactive)	0.105	0.555 (inactive)	-0.0873	0.123	0.724	-0.0868
O=C1C2=CC[C@H]3C(=O)N(c4ccc(F)cc4F)C(=O)[C@H]3[C@H]2[C@H](O)[C@@H]2O[C@H]12	0.137	-0.892 (inactive)	0.151 (inactive)	0.0688 (inactive)	-0.034	0.601 (inactive)	-0.124	0.526	0.634	-0.0967
Cc1cc(C)c(-c2cc([C@H](C)ON=C[C@@H](C)[C@H](OCc3ccccc3)C(C)C)on2)c(C)c1	-0.903	0.0494 (inactive)	0.217 (inactive)	0.817 (inactive)	-0.91	-0.461 (inactive)	0.0469	0.481	0.0065	-0.067
O=C1[C@H]2CCn3c(=O)n(-c4ccccc4)c(=O)n3[C@H]2[C@H](O)[C@@H]2O[C@H]12	-0.0775	0.689 (inactive)	-0.41 (inactive)	-0.206 (inactive)	-0.29	-0.0475 (inactive)	-0.225	0.224	-0.281	-0.181
COC(=O)CC=C1c2ccccc2[C@H](OC)[C@H]1C	-0.32	0.649 (inactive)	0.863 (inactive)	0.387 (inactive)	-0.655	0.194 (inactive)	-0.0732	0.189	-0.562	-0.0657
CC(C)(C)N1C(=O)[C@H]2[C@H]3[C@H](O)[C@H](O)CC(=NNC(=O)OCc4ccccc4)[C@H]3CC[C@H]2C1=O	1.3	0.272 (inactive)	-1.49 (inactive)	-0.391 (inactive)	1.39	0.0955 (inactive)	-0.191	0.683	0.4	-0.0051
